Source: PubChem (National Center for Advancing Translational Sciences (NCATS))
A selection: hits, their analogues and other compounds. The true share with any hit is near 7.4%.
NPC1 promoter act = NPC1 promoter activation; 2.4% of 320,000 active; Potency, µM (top dose mostly 9.22 µM), for the others: top-dose activation, usual class: activators; AID 485313; Huh7 NPC1 promoter luciferase reporter, 24 h; further: % of control where 0% means no effect; nearly all actives have a fitted effect of over 60% in size
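Readout is luciferase luminescence, reflecting NPC1 promoter activation in stably transfected Huh7 cells after 24 h compound exposure at 37 °C in reduced-serum medium with 10% FBS.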
FLuc modulator = inhibits or activates purified firefly luciferase, miR-21 counter-screen. AID 588342. Potency, µM (highest dose often 57.5 µM), for the others: top-dose activity change, negative = inhibition, actives largely listed as inhibitors. purified FLuc, Km substrates, luminescence inhibition. 6.9% of 360,000 active;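 further: plate controls were vehicle for no effect and reference inhibitor for full effect; nearly all actives have a fitted effect of over 55% in size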
Target sequence (P08659 whole entry, looked up): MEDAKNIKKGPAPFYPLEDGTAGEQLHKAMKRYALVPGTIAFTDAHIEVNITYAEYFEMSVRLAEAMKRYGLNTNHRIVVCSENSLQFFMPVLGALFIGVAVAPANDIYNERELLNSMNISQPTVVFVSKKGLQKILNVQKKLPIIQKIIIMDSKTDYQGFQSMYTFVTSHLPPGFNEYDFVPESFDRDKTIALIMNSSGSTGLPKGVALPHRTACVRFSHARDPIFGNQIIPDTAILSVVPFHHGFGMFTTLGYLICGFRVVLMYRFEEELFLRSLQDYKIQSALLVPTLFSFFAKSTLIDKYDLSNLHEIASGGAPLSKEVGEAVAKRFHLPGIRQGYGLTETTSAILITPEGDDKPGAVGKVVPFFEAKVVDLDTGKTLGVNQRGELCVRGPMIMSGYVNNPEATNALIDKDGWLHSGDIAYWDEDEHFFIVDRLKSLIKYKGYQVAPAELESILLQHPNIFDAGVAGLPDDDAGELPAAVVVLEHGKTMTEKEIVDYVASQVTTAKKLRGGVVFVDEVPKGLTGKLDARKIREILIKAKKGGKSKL
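Purified P. pyralis luciferase, 10 nM final, with Km-level 10 uM D-luciferin and 10 uM ATP in 50 mM Tris acetate pH 7.5, 10 mM Mg acetate, 0.01% Tween-20, 0.05% BSA; 6-point qHTS titration about 60 µM downward; luminescence read.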
Rab9 prom act = activators of Rab9 promoter; Potency, µM (highest dose often 9.22 µM), without a hit: top-dose activation, negative = inhibition, actives largely listed as activators; 2.8% of 320,000 active; Huh7 Rab9 promoter-luciferase reporter, luminescence, 24 h; further: % of control where 0% means no effect; nearly all actives have a fitted effect of over 60% in size
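Steps: seed 1500 Huh7 Rab9-luc cells per well, rest 2 h at 37 °C; add compound in DMSO; incubate 24 h; add luciferase reagent, 10 min ambient; read luminescence.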
SMN2 splice enh = SMN2 splice variant enhancement; Potency, µM (top dose mostly 46.1 µM), without a hit: at the top dose activity change, positive = activation, actives largely listed as activators; 2.8% of 210,000 active; AID 1458; HEK293 SMN2-luciferase splicing reporter, luminescence, 30-36 h; further: % of control where 0% means no effect; nearly all actives have a fitted effect of over 55% in size
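qHTS luciferase splicing reporter: luminescence rises when SMN2 exon 7 is included in transfected HEK293 cells. Compound exposure lasted 30-36 h at 37C, with 4.5 mM final sodium butyrate as control, followed by a ONE-Glo read.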
ELG1 genotox = genotoxicity induction in ELG1-luciferase HEK293T cells; HEK293T ELG1-luciferase reporter, luminescence, 16 h; Potency, µM (series often up to 46 µM), for inactives: top-dose activity change, positive = activation, most hits filed as activators; 1.3% of 330,000 active; further: % of control where 0% means no effect; nearly all actives have a fitted effect of over 60% in size
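Step 1: seed 2,000 HEK293T ELG1-luciferase cells per well. Step 2: add compound or DMSO, incubate 16 hr at 37 °C. Step 3: ONE-Glo, 30 min at room temperature, read luminescence.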
* marks the source's active call; other numbers are inactive results; ? = inconclusive; · = no result shown; [ ] = remark or other dose. The call rests on the fitted dose curve; in most records, active means well fitted curve in the direction sought with a large enough effect; inconclusive means small, poorly fitted or top-dose-only effect, or another doubt; inactive means no such curve, though single readings can be large; an effect the other way counts as inactive or inconclusive. Potency means the concentration at half of the fitted maximal effect.

SMILES | NPC1 promoter act | FLuc modulator | Rab9 prom act | SMN2 splice enh | ELG1 genotox
O=C(Nc1ccc(CN2CCS(=O)(=O)CC2)cc1)c1ccc(F)cc1 | 1.2% | -0.6% | -2.1% | · | -1.8%
O=c1oc(-c2cccs2)nc2sc3c(c12)CCCC3 | 15.4% | 2.39µM* | 4.4% | ? | 1.4%
COc1ccc(CCC(=O)NC2CC(=O)N(c3ccc(OC)cc3)C2)cc1 (stereo not given) | · | -4.7% | · | · | ·
COc1cccc(C(=O)Nc2ccccc2NC(=O)c2cccc(OC)c2)c1 | -4.0% | -6.7% | -1.8% | · | -7.2%
COc1ccc(CNC(=O)Cn2nc(C(F)(F)F)c3c2CCC3)cc1 | 5.6% | 1.0% | -1.3% | 11.2µM* | -5.6%
O=C(COC(=O)COc1ccccc1[N+](=O)[O-])Nc1ccc2c(c1)OCO2 | · | · | · | · | 3.8%
O=C(Cn1ccc2cc(S(=O)(=O)N3CCCCCC3)ccc21)NCCc1ccc(Cl)cc1 | · | -10.2% | · | · | ·
Cc1ccc(S(=O)(=O)Nc2cccc(-c3cn4ccsc4n3)c2)cc1 | -16.1% | ? | -9.4% | ? | -6.5%
CC(=O)NC(=S)Nc1ccc(-c2nc3ccc(C)cc3s2)cc1 | 0.447µM* | 2.13µM* | 0.447µM* | 12.6µM* | ?
CNS(=O)(=O)c1cccc(C(=O)OCC(=O)c2ccc3c(c2)OCCO3)c1 | 9.1% | 0.379µM* | 19.6% | · | -1.2%
O=C(Nc1ccc2c(c1)OCCO2)c1oc2ccccc2c1NC(=O)C1CC1 | 1.1% | ? | 17.4% | ? | -5.8%
Cc1ccc(OCC(=O)Nc2ccc(F)cc2)c([N+](=O)[O-])n1 | ? | 12µM* | 3.55µM* | 12.6µM* | ?
O=c1c2ccccc2nc2n1C(CBr)CN2 (stereo not given) | -5.0% | -0.9% | -3.3% | · | -1.8%
Cc1ccc(N=C(c2cccs2)N2CCOCC2)cc1 | 5.5% | 4.4% | 24.1% | 17.8µM* | ?
O=C1CCCc2nc(N3CCN(C(=O)c4ccco4)CC3)ncc21 | 3.98µM* | 26.9µM* | 2.51µM* | · | 20.6µM*
COc1cc(C(C)=O)ccc1OCc1cc(C(=O)N2CCSCC2)no1 | 9.4% | -3.0% | 3.9% | · | 3.3%
CN(C)c1cccc(C(=O)NNC(=O)CN2C(=O)C3CC=CCC3C2=O)c1 (stereo not given) | · | · | · | · | 10.3µM*
COc1cc(OC)cc(C(=O)N2CCN(C(=O)COc3ccc4ccccc4c3)CC2)c1 | 8.6% | 5.36µM* | 2.7% | -12.4% | 0.9%
COc1ccc(-c2cn3cccnc3n2)cc1F | ? | 8.49µM* | ? | 15.8µM* | ?
CC(C)(C)c1nc2scc(-c3cccs3)c2c(=O)o1 | 0.4% | 13.5µM* | 14.5% | · | -0.3%
CCN1CCN(c2csc3ccc(C)cc3c2=O)CC1 | · | 12µM* | · | · | ·
CCc1ccc(NC(=O)c2n[nH]c(=O)c3ccccc23)cc1 | 3.16µM* | ? | 2.51µM* | · | ?
CCOC(=O)c1nn(-c2cc(C(=O)OC)cc(C(=O)OC)c2)cc1O | -2.2% | 2.0% | -3.2% | 1.7% | 3.5%
O=C(COc1ccccc1Br)Nc1ccc2c(c1)OCCCO2 | 1.26µM* | 2.13µM* | 1.41µM* | · | ?
Cc1cc(OCC(=O)Nc2ccncc2)ccc1Br | -0.7% | ? | -7.9% | · | -4.6%
SMILES | NPC1 promoter act | FLuc modulator | Rab9 prom act | SMN2 splice enh | ELG1 genotox
COC(=O)c1ccc(NC(=O)C(C)N2Cc3ccccc3C2=O)cc1 (stereo not given) | · | -4.8% | · | · | ·
Cc1cccc(C)c1NS(=O)(=O)c1ccc(OCCNS(C)(=O)=O)cc1 | -5.5% | -2.9% | -0.4% | · | -5.5%
Cc1ccccc1CCNC(=O)c1ccc2c(c1)nc1n2CCC(C)C1 (stereo not given) | · | 8.49µM* | · | · | ·
COc1ccc(-c2nc(C#N)c(NCC3CCCO3)o2)cc1 (stereo not given) | 21.5% | 13.5µM* | 21.0% | ? | 13.0%
O=C(O)CCCNc1ccc([N+](=O)[O-])c(NCCCC(=O)O)n1 | -0.2% | 1.8% | -5.9% | -25.2% | -0.5%
O=[N+]([O-])c1ccc(/C=N/NC2=NS(=O)(=O)c3ccccc32)cc1 | -4.5% | 15.1µM* | -1.0% | 7.8% | 2.6%
Cc1cccc(OCc2cc(=O)n3c4c(sc3n2)CCCC4)c1C | · | 6.5% | · | -10.1% | ·
Nc1nc(N2CCN(C(=O)c3ccco3)CC2)nc2ccc(Br)cc12 | 2µM* | 9.53µM* | 1.12µM* | 7.94µM* | ?
S=C1NC2(CCS1)Oc1ccccc1C1CC(c3ccccc3)=NN12 (stereo not given) | 1.2% | 26.9µM* | 0.5% | · | 6.2%
Cc1ccc(-n2[nH]c(=O)c3cccnc32)cc1 | 6.6% | -14.6% | 7.8% | 3.6% | 3.3%
COc1ccc2cc3cc(C(=O)N4CCN(c5ccccn5)CC4)oc3nc2c1 | -4.7% | 19µM* | -0.4% | · | -4.6%
O=C(CSc1nc(-c2ccc(F)cc2)[nH]c1-c1ccc(F)cc1)Nc1ccc2c(c1)OCCO2 | · | ? | · | -1.1% | ·
N#CCCN(C(=O)COC(=O)c1cc2ccccc2oc1=O)c1ccccc1 | 4.5% | 1.3% | 2.1% | · | -3.9%
CCN1CCN(CC(=O)Nc2nc3ccc(OC)cc3s2)CC1 | -0.2% | -0.4% | -5.2% | 1.9% | 0.2%
O=C(Nc1ccc([N+](=O)[O-])cc1)c1ccccc1 | 2.24µM* | 16.9µM* | 3.16µM* | · | 14.5%
O=c1c2c3c(sc2nc2n1N=C(c1cccs1)CS2)CCCC3 | 0.631µM* | 0.19µM* | 0.631µM* | -22.8% | ?
COc1ccc(C(=O)OCC#CCSc2nnc(-c3cccc4ccccc34)o2)cc1 | 15.8% | 7.9% | -0.2% | · | 0.1%
COc1ccc(-c2cn3c(n2)CCC3)cc1 | 2.51µM* | 13.5µM* | 1.58µM* | 12.6µM* | ?
COc1ccc2oc(C(=O)c3ccccc3)c(N)c2c1 | 2µM* | 3.01µM* | 2µM* | 11.2µM* | ?
CCOC(=O)/C(C#N)=C/c1ccc(-c2ccccc2)o1 | · | 9.53µM* | · | 0.0% | ·
CN(C(=O)c1ccccc1C(=O)OCC(=O)Nc1cccc(Br)c1)c1ccccc1 | 0.0% | -8.1% | 1.0% | · | 0.9%
CN(C)S(=O)(=O)Oc1ccsc1C(=O)Nc1cccc(Cl)c1 | -0.8% | -3.9% | -8.3% | -20.6% | -4.6%
O=C(Nc1nc2ccccc2s1)C1CCN(C(=O)c2ccco2)CC1 | -0.3% | -7.0% | -0.3% | · | -13.6%
COc1ccc(-c2nc3c(c4c2C[C@H](c2ccccc2)OC4)CN(C(=O)NCCc2c[nH]c4ccccc24)CC3)c(C)c1 | · | · | · | -1.4%[9.22 µM] | ·
c1ccc(CN2CCN(C3=Nc4cccc5cccc3c45)CC2)cc1 | 13.3% | 10.7µM* | 13.5% | 9.0% | 12.1%
O=C(NNC(=O)C1CC=CCC1)c1ccccc1O (stereo not given) | 17.9% | ? | ? | · | 13.2%
COc1cc(C(=O)N/N=C/c2cn(Cc3cccc(F)c3)c3ccccc23)ccc1O | -2.8% | ? | 0.9% | · | 0.4%
COc1ccc(-c2ccc3oc(-c4ccsc4)c(-c4ccc(Br)nc4)c3c2)cc1 | · | · | · | · | 19.1%
CCC(=O)N1CCc2cc(Br)cc(S(=O)(=O)CCC(=O)Nc3ccc(CC)cc3)c21 | · | -1.5% | · | -1.0% | ·
Cc1ccc(C(C2C(=O)CC(C)(C)CC2=O)C2C(=O)CC(C)(C)CC2=O)s1 | 1.3% | 21.3µM* | 0.3% | -1.9% | 4.1%
